Results from PubChem BioAssay AID624138 (Broad Institute, 2012).
About 35 (0.2%) of roughly 17,000 compounds were called active.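 How the source made its calls: active means compounds whose four printed spots each show fluorescence over background unusually high for their array block, chance value under 7%; inactive means the rest.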 For the sample, actives were picked, then their nearest neighbours and some compounds at random.

Target: Signal transducer and activator of transcription 3 (Homo sapiens) (UniProt P40763)
Test: small molecules binding His-tagged STAT3 – biochemical, small molecule microarray, single point, set 2, primary screen (AID 624138)
Settings: anti-His fluorescence

Sequence of Signal transducer and activator of transcription 3 (Homo sapiens) (P40763 whole entry, looked up): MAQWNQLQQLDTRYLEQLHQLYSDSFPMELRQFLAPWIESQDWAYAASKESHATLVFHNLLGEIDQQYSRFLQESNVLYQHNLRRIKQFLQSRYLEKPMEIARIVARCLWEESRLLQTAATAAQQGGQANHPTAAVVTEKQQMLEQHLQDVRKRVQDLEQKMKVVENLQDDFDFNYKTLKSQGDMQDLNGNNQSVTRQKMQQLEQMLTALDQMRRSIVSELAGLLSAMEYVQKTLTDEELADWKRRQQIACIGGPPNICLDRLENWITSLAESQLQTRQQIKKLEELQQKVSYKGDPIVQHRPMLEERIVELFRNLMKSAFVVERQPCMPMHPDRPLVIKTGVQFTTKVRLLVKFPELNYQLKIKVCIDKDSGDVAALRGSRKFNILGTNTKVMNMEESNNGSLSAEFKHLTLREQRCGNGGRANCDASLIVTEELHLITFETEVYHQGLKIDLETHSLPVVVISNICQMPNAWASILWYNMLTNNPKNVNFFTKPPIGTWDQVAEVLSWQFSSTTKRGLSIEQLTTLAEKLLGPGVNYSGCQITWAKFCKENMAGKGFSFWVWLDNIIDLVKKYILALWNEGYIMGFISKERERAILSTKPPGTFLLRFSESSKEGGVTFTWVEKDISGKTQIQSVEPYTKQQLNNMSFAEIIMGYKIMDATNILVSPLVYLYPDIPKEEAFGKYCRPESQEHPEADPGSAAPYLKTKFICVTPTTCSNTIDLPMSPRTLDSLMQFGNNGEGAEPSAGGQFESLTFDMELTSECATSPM

outcome, inactive:
C[C@@H]1CN([C@@H](C)CO)C(=O)c2cc(N(C)C)ccc2O[C@@H](C)CCCCO[C@H]1CN(C)C(=O)CCCN(C)C, C[C@@H]1CN([C@H](C)CO)C(=O)c2cccc(NC(=O)c3ccncc3)c2O[C@@H]1CN(C)S(=O)(=O)c1cn(C)cn1, CC(C)(O)C(O)COc1c2occc2cc2ccc(=O)oc12 (configuration not stated), CC[C@@H]1Cc2cc(O)ccc2C2=C1c1ccc(O)cc1C[C@H]2CC, CC1(C)CC[C@]2(C(=O)O[C@@H]3O[C@H](CO)[C@@H](O)[C@H](O)[C@H]3O)CC[C@]3(C)C(=CCC4[C@@]5(C)CC[C@H](O[C@@H]6O[C@H](C(=O)O)[C@@H](O[C@@H]7OC[C@H](O)[C@H](O)[C@H]7O)[C@H](O)[C@H]6O)C(C)(C)C5CC[C@]43C)C2C1 (some centres not stated), CNC[C@@H]1Oc2ccc(NC(=O)Nc3ccc4c(c3)OCO4)cc2C(=O)N([C@H](C)CO)C[C@@H]1C, C[C@@H]1CCCCO[C@H](CN(C)Cc2ccccc2)[C@H](C)CN([C@@H](C)CO)C(=O)c2cc(NS(=O)(=O)c3ccccc3)ccc2O1, COCCCNC(=O)[C@@]1(Cc2ccccc2)COC(c2ccc(OCCCO)cc2)=N1, COc1ccc(OC)c(NC(=O)c2cnn(-c3ccccc3Cl)c2NC(=O)c2ccco2)c1, Oc1cc(O)c2c(c1)OC(c1ccc(O)c(O)c1)C(O)C2 (configuration not stated), Cc1ccc(N(C(=O)COc2ccccc2[N+](=O)[O-])C2C=CS(=O)(=O)C2)cc1 (configuration not stated), COc1ccc(-c2cnc3c(-c4ccsc4)cnn3c2)cc1, COc1ccc(S(=O)(=O)N2CCN(c3ccccn3)CC2)cc1N(C)S(=O)(=O)c1ccccc1, COC(=O)c1ccccc1NC(=O)CNS(=O)(=O)c1cc(Cl)ccc1Cl, C[C@H]1CN([C@@H](C)CO)C(=O)CCCn2nncc2CO[C@H]1CN(C)Cc1ccccc1, C[C@@H]1CN([C@H](C)CO)C(=O)c2cccc(NC(=O)Nc3cccc4ccccc34)c2O[C@@H]1CN(C)C(=O)Nc1cccc2ccccc12, C=CCNC(=O)[C@H]1[C@@H]2C(=O)O[C@@H](c3ccccc3)[C@@H](c3ccccc3)N2[C@@H](c2ccccc2OCCO)[C@]12C(=O)N(C(=O)OCCOC)c1ccc(C#Cc3ccc(OC)cc3)cc12, CCc1cc2c(=O)n(-c3ccccc3)c(SCC(=O)O)nc2s1, C[C@H]1CN([C@@H](C)CO)C(=O)Cc2cc(NC(=O)C3CC3)ccc2O[C@@H]1CN(C)S(=O)(=O)c1cccs1, O=[N+]([O-])c1ccc(NCCNS(=O)(=O)c2ccc(Br)cc2)c(C(F)(F)F)c1, C[C@@H]1CN([C@H](C)CO)C(=O)c2cc(NC(=O)Nc3ccc4c(c3)OCO4)ccc2O[C@@H]1CN(C)Cc1ccc(C(F)(F)F)cc1, CC(C)NC(=O)N(C)C[C@H]1OCCCC[C@@H](C)Oc2ccc(NC(=O)Nc3cccc4ccccc34)cc2C(=O)N([C@H](C)CO)C[C@@H]1C, Cc1ccc(-n2c(SCC(=O)c3ccccc3)nnc2-c2ccncc2)cc1C, C=C1CCCC(C)(C(=O)OC)C1CC/C(C)=C/CCC1=CC(=O)OC1 (configuration not stated), C[C@H](CO)N1C[C@H](C)[C@H](CN(C)C(=O)Nc2ccccc2)Oc2ccc(NC(=O)CCN3CCOCC3)cc2CC1=O, Cc1sc2nc(SCC(=O)Nc3ccccc3C(F)(F)F)nc(N)c2c1C, C[C@H](CO)N1C[C@H](C)[C@@H](CN(C)Cc2ccncc2)Oc2ccc(NC(=O)Nc3ccccc3)cc2C1=O, O=C(NC1CC1)C1=C[C@H](c2coc3ccccc3c2=O)C[C@H](OCCCCO)O1, C[C@@H]1CN([C@H](C)CO)C(=O)Cc2cc(NC(=O)CCN3CCOCC3)ccc2O[C@H]1CN(C)Cc1ccncc1, Cc1noc(C)c1NC(=O)Nc1ccc2c(c1)CC(=O)N([C@H](C)CO)C[C@@H](C)[C@H](CN(C)S(=O)(=O)c1cccs1)O2, Cc1noc(C)c1NC(=O)Nc1ccc2c(c1)C(=O)N([C@@H](C)CO)C[C@@H](C)[C@H](CN(C)C)O2, C[C@H](CO)N1C[C@H](C)[C@H](CN(C)S(=O)(=O)c2ccc(F)cc2)Oc2ncc(-c3ccc(F)cc3)cc2C1=O, C[C@@H]1CCCCO[C@H](CN(C)C(=O)Nc2ccccc2)[C@H](C)CN([C@H](C)CO)C(=O)c2cc(N(C)C)ccc2O1, C=C1CCC(C)C(C)(CCC2=CC(OC)OC2=O)C/C=C\C=C\1C(=O)O (configuration not stated), O=C(O)CCC(=O)Nc1ccc(-c2nc3ccccc3o2)cc1, C[C@H]1CN([C@@H](C)CO)C(=O)c2cc(NS(=O)(=O)c3cn(C)cn3)ccc2O[C@H]1CN(C)CC1CCCCC1, COc1cc(O)cc(C)c1C(=O)OC1C(CO)OC(n2ccc(=O)[nH]c2=O)C1OC(C)=O (configuration not stated), C[C@H]1CN([C@@H](C)CO)C(=O)Cc2cc(NC(=O)Nc3ccc4c(c3)OCO4)ccc2O[C@H]1CN(C)CC1CC1, COc1ccc(CCNc2nc(C)cc(C)n2)cc1OC, O=[N+]([O-])c1ccccc1/C=C/CN1CCC(O)CC1, C[C@@H]1CN([C@H](C)CO)C(=O)c2cc(NC(=O)Nc3ccccc3)ccc2O[C@@H](C)CCCCO[C@@H]1CN(C)Cc1ccncc1, COc1ccc(S(=O)(=O)Nc2ccc3c(c2)C(=O)N([C@H](C)CO)C[C@H](C)[C@@H](CN(C)S(C)(=O)=O)OCCCC[C@@H](C)O3)cc1
